Rows were chosen to be rich in hits. Some 3.5% of all compounds tested hit in one or more screens of this group.
FBW7 activator – activators of human E3 ligase FBW7; AID 1259310; AlphaScreen FBW7–phospho-cyclin E peptide binding, activator screen; normalized activity (activation), % at 26.1 µM; actives 0.13% (n = 650,000); Q969H0; in the data active = normalized activity above about 1.9%;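 note: purified mutant Fbw7 with reduced substrate affinity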
MITF primary – blocks human microphthalmia-associated transcription factor. actives 0.91% (n = 650,000). inhibition, % at 2.6 µM. AlphaScreen MITF homodimerization, bead proximity signal; in the data active = inhibition above about 50%;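 note: 0% = vehicle wells with protein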
TEAD-YAP inh – TEAD-YAP interaction inhibition; actives 1.4% (n = 640,000); inhibition, % at 9.12 µM; HEK-TIYL cells, TEAD-Gal4/YAP UAS-luciferase luminescence; AID 1259422; in the data active = inhibition above about 32%;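 note: 0% = median of test compound wells and 100% = reference inhibitor wells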
GPR151 ag – human GPR151 activation | actives 1% (n = 650,000) | activation, % at 11.2 µM | PathHunter beta-arrestin GPR151 cells, luminescence | AID 1508602 | Q8TDV0; in the data active = activation above about 4.9%;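 note: 0% = median of compound wells and 100% = cells with positive control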
Target sequence (Q8TDV0 whole entry, looked up): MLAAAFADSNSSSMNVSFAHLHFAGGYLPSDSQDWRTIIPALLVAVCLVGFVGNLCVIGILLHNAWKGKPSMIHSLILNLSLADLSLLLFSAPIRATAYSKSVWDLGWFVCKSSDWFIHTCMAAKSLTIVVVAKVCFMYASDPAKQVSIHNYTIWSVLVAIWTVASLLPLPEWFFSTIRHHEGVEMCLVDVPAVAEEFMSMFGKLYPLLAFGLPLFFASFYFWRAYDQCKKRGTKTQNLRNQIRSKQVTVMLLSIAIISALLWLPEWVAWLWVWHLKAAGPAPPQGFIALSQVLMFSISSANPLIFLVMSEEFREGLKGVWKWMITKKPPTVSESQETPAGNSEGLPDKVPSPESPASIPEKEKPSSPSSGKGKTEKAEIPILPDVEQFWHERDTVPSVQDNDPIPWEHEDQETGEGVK
Numbers without * were called inactive; . = no result shown; ! = not active in a repeat.

SMILES | FBW7 activator | MITF primary | TEAD-YAP inh | GPR151 ag
Cc1nc2ncccn2c1-c1csc(Nc2ccc(N(C)C)cc2)n1 | -0.1 | 25.8 | 51.5* | -1.7
Cc1ccc(S(=O)(=O)N2CC(C)N(S(=O)(=O)c3ccc(C)cc3)CC2C)cc1 (stereo not drawn) | 0.3 | 14.0 | 6.0 | -1.0
C=CCNCCCOc1ccc(C(C)C)c(C)c1 | 0.0 | 36.8 | 41.7* | -2.5
COC(=O)c1ccc(/C=C/C(=O)c2ccc3c(c2)OCCO3)cc1 | 0.0 | -10.8 | -53.3 | -0.9
COc1ccc(CCNc2nc(-c3ccc(C(=O)NC4CC4)cc3)nc3c2ncn3-c2ccccc2)cc1 | 0.2 | 16.5 | 3.9 | -2.2
CON(C)C(=O)c1ccc2c(c1)CC(c1nc3ccc(-c4ccnc(N)n4)cc3[nH]1)CO2 (stereo not drawn) | 0.1 | 25.2 | 11.1 | -0.8
COCCn1c(=O)c2c(nc3n(C)c(C)cn23)n(C)c1=O | -0.1 | 3.7 | 10.2 | 2.2
CC(C)CC(=O)N1CCC(C2(CCc3ccccc3)NC(=O)N(CCN(C)C)C2=O)CC1 (stereo not drawn) | -0.1 | 3.4 | 9.3 | -0.8
COc1cc(/C=C2\NC(=S)NC2=O)ccc1O | 0.3 | 25.6 | 31.2 | -0.7
CCOC(=O)c1ccc(Nc2ccc([N+](=O)[O-])c3nonc23)cc1 | 1.9* | 12.4 | 2.5 | 1.9
COc1cc(Cl)cc(/C=N\NC(=O)C2COc3cc4ccccc4cc3O2)c1O (stereo not drawn) | -0.3 | -10.3 | 52.7* | -0.9
COc1ccc(CNc2ccc(C(=O)Nc3cccc(OC)c3)cc2[N+](=O)[O-])cc1 | -0.2 | 5.2 | 51.7* | -0.8
CCN1CCN(c2ncn(-c3ccc(Nc4nccc(-c5cccc(N6CCOCC6)c5)n4)cc3)n2)CC1 | -0.1 | 7.2 | 55.0* | -0.3
Cc1cc(C(F)(F)F)nc(SCc2ccc(C(=O)NNC(=O)c3ccccc3C)o2)n1 | 0.0 | 0.4 | 38.0* | -0.6
COc1ccc(Cl)cc1NC1=C(Cl)C(=O)N(c2ccc(C)cc2)C1=O | 0.0 | -5.2 | 44.6* | 1.2
CC(=O)N(/N=C1\Sc2ccccc2C1=O)c1ccccc1I | -0.2 | 29.3 | 76.0* | -0.8
O=c1[nH]cc(F)c(=O)[nH]1 | 0.4 | 12.0 | 34.9*! | 3.2
CC(=O)Nc1ccc(Nc2nc(-c3ccc(C(=O)N4CCN(C)CC4)cc3)nc3c2ncn3-c2ccccc2)cc1 | -0.1 | 7.7 | 18.0 | -0.9
CCOc1cc(CN2CCc3nnc(C(C)NC(=O)c4ccco4)n3CC2)ccc1OC (stereo not drawn) | -0.1 | 6.8 | -26.5 | 1.0
COc1ccc(OC)c(CCNC(=O)c2cc3c(C)nc4ccccc4c3o2)c1 | -0.1 | -0.8 | 45.8* | 1.8
CCCCNc1ncnc2c1cnn2-c1ccc(Cl)cc1 | -0.2 | 0.2 | -53.8 | 0.8
COc1cccc(C2Nc3ccc(C(=O)O)cc3C3C=CCC32)c1 (stereo not drawn) | -1.7 | 65.3* | 6.0 | 0.4
COCC(C)(C)NS(=O)(=O)c1ccc(C)cc1 | 0.0 | -0.6 | 5.4 | 0.6
Cn1nc(-c2ccc(F)cc2)nc2c(=O)n(C)c(=O)nc1-2 | -0.2 | 18.0 | 89.3* | -8.0
c1ccc(Nc2nc(NCc3nc4ccccc4[nH]3)c3ncn(-c4ccsc4)c3n2)nc1 | 0.1 | 10.9 | 78.2* | 1.3
SMILES | FBW7 activator | MITF primary | TEAD-YAP inh | GPR151 ag
c1cc(-c2cncc(N3CCOCC3)c2)nc(Nc2ccc(OCCN3CCOCC3)cc2)n1 | -0.2 | 15.7 | 77.5* | -1.4
C(=N\Nc1ccc2ccccc2n1)/c1cccnc1 | 0.0 | 3.3 | 75.1* | -6.2
Cc1ccc(-c2ncnn2-c2sc3c(c2C#N)CCCCC3)cc1 | -0.7 | 5.0 | 2.2 | -1.1
CCOc1ccccc1-n1c(O)c(/C=C2\C=CC=N2)c(=O)[nH]c1=O | 0.0 | 12.9 | 24.4 | 0.4
CNC(=O)c1ccccc1Nc1cc(NC(=O)Cc2ccc(OC)cc2)ncc1C#N | -0.1 | -9.8 | 39.6* | -0.1
O=C(CSc1nc2ccc(NC(=O)c3ccccc3C(=O)O)cc2s1)NCc1ccccc1 | 0.0 | 5.2 | 41.3* | -0.7
CCOc1ccc2[nH]c(=O)c(CN(CCOC)C(=O)Nc3ccc(F)cc3)cc2c1 | 0.1 | 0.6 | 37.0* | 1.2
COc1ccc(C(CC(=O)Nc2cc(OC)cc(OC)c2)N2Cc3ccccc3C2=O)cc1 (stereo not drawn) | 0.2 | -14.1 | -5.3 | 0.4
CCCNc1nc(-c2ccc(C(N)=O)cc2)ncc1C | 0.1 | -0.6 | -6.2 | -1.9
Cc1cc(NCc2cccc(C(F)(F)F)c2)nc(Oc2ccccc2)n1 | 1.1 | 17.9 | 66.5* | 2.2
O=C1CN(Cc2ccccc2)CC(=O)N1 | 0.0 | 8.5 | 5.8 | 2.1
O=C1Cc2ccccc2C(c2ccc([N+](=O)[O-])cc2)N1 (stereo not drawn) | 0.0 | -7.5 | -23.9 | -0.9
CCOc1ccc2cc(-c3ccccn3)c(=N)oc2c1 | 0.3 | -15.2 | 59.3* | -8.8
c1ccc(-c2nccc(NCCc3ccccn3)n2)cc1 | 0.0 | 16.8 | -43.8 | -3.0
COc1ccc([C@@H](C)NC(=O)CCC2(Cc3ccc(C)cc3)CCC(=O)N2)cc1 (stereo partly drawn) | -0.1 | -0.3 | 9.3 | 0.5
CCOC(=O)N/N=C1\C[C@@H](O)[C@@H](O)[C@@H]2[C@@H]3C(=O)N(c4cccc(Oc5ccccc5)c4)C(=O)[C@@H]3CC[C@@H]12 | -0.1 | 2.3 | . | 0.9
O=C1c2ccccc2S(=O)(=O)N1Cc1ncc(-c2ccccc2)o1 | 0.1 | -8.4 | 14.7 | -1.1
Cc1cnc(C)c(-c2cccc3c2OC(CNC(=O)Cc2c(C)[nH]c4ccccc24)C3)n1 (stereo not drawn) | 0.7 | 9.8 | 5.0 | -0.4
O=C(Nc1ccc(F)c(F)c1)c1ccc(F)c(S(=O)(=O)NCc2ccco2)c1 | 0.5 | 3.4 | 38.2* | -0.1
O=C(Nc1ccc(Br)cn1)c1ccccc1[N+](=O)[O-] | -0.1 | 0.4 | 54.5* | 0.4
COc1ccccc1NC(=O)c1cnn(-c2ccc(F)cc2)c1C1CCNCC1 | -0.4 | 4.3 | -2.3 | -0.1
CNC(=O)c1cc(F)ccc1Nc1cc(Nc2cc(-c3cncnc3)nc(C)n2)ncc1C(F)(F)F | -0.2 | -5.5 | 54.8* | -0.6
CC(=O)NCCNC(=O)CCn1c(=S)[nH]c2cc3c(cc2c1=O)OCO3 | 0.2 | 6.6 | -7.0 | 0.4
CN(CCc1ccccc1)C(=O)c1ccc2c(c1)CC(c1nc3ccc(-c4ccnc(N)n4)cc3[nH]1)CO2 (stereo not drawn) | 0.0 | -14.3 | 73.3* | 2.0
COc1ccc(/C(C)=N/NC(=O)C(C)Sc2ccccc2)cc1 (stereo not drawn) | 0.4 | 8.6 | 1.8 | -1.0
SMILES | FBW7 activator | MITF primary | TEAD-YAP inh | GPR151 ag
O=C(CNCc1cccnc1)Nc1ccc(OC(F)(F)F)cc1 | 0.0 | -8.1 | 1.3 | -1.1
O=C(CSc1nnc2sc3ccccc3n12)NCc1ccccc1 | 0.0 | 7.8 | 46.5* | 0.5
Nc1[nH]ncc1-c1ccc(NC(=O)C2COc3ccc(F)cc3C2)cc1 (stereo not drawn) | -0.1 | 3.0 | 46.9* | -1.0
Cc1ccc(C(C)C)c(OCC(=O)N/N=C/c2ccc(O)c(O)c2)c1 | -0.1 | 0.2 | 46.5* | 0.8
CCOc1cc(C2C(C(=O)OCCSCC)=C(C)NC3=C2C(=O)CC(c2ccc(OC)cc2)C3)ccc1O (stereo not drawn) | 0.3 | 15.7 | -2.6 | 0.7
Cc1ccnc(NC(=O)c2ccccc2Cl)c1 | 0.7 | 12.9 | 35.2* | -5.1
Cc1cc(OCC(O)CNC2CCCC2)ccc1C(C)C (stereo not drawn) | 0.1 | 12.8 | 12.4 | -0.2
CCOC(=O)C1(Cc2ccccc2Cl)CCN(C(=O)CSC)CC1 | -0.1 | 10.7 | -68.8 | 0.3
CC(=O)Nc1ccc(Nc2ncnc3c2nc(-c2ccc(C(N)=O)cc2)n3C(C)C)cc1 | 0.0 | 0.0 | -20.5 | 1.2
CCOc1cc(C#N)c(NC(=O)c2ccco2)cc1OCC | 0.1 | 1.9 | 52.1* | -0.2

Screening results from PubChem BioAssay.
